Laboratory results from PubChem BioAssay (NCI).
The panel holds about 83,000 compounds, 20% with a hit somewhere; the sample as a whole holds those more often.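 In brief: 96-well plates, 48 h treatment, single concentration, percent growth endpoint.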 The source made the active and inactive calls. How the source made its calls: active means growth percent below 10; inactive means the rest.

Key:
Experiment in all cases: NCI-60 one-dose screen, 48 h (100 = growth as untreated, 0 = no growth, -100 = all killed)
Details in all cases: 10 µM unless noted
[1] = test system: SR leukemia
[2] = test system: RPMI-8226 leukemia
[3] = test system: OVCAR-8 ovarian
[4] = test system: OVCAR-5 ovarian
[5] = test system: OVCAR-4 ovarian
[6] = test system: SK-OV-3 ovarian
[7] = test system: IGROV1 ovarian
[8] = test system: OVCAR-3 ovarian
[9] = test system: HS 578T breast
[10] = test system: NCI/ADR-RES ovarian
[11] = test system: T-47D breast
[12] = test system: BT-549 breast
[13] = test system: SW-620 colon
[14] = test system: MCF7 breast
[15] = test system: HCT-116 colon
[16] = test system: HCC-2998 colon
[17] = test system: KM12 colon
[18] = test system: MDA-MB-468 breast
[19] = test system: MDA-MB-435 melanoma

Measured: growth

Cc1cccc(-c2nc(Nc3ccc(C)c(S(N)(=O)=O)c3)c3ccccc3n2)c1
inactive: [2] 12.9% | [3] 32.8% | [4] 47.6% | [5] 44.7% | [6] 103% | [7] 42.9% | [8] 39.3% | [9] 53.4% | [10] 18.7% | [11] 29.1% | [12] 75.6% | [13] 23.7% | [15] 25.3% | [18] 13.4%
active: [1] 9.02% | [14] 1.69% | [16] -63.7% | [17] -24.8%

COc1ccc(NC(=O)[C@@H](N)Cc2ccccc2)cc1C(=O)Nc1cccc(C2CC(=O)c3c(cc(OC)c(OC)c3OC)O2)c1 (stereo partly specified)
inactive: [1] 14.7% | [2] 20.2% | [3] 29.1% | [4] 101% | [5] 54.7% | [6] 152% | [7] 74.5% | [8] 64% | [9] 77.6% | [10] 39.3% | [11] 25.3% | [12] 19.8% | [19] 56.8% | [14] 28.1% | [15] 45.2% | [16] 114% | [17] 35.1% | [18] 44.3%

C#C[C@]1(O)CC[C@H]2[C@@H]3CC=C4c5sc(-c6ccc([N+](=O)[O-])cc6)nc5CC[C@]4(C)[C@H]3CC[C@@]21C
active: [1] 1.72% | [2] -10.7% | [8] -25.2% | [13] -12.5% | [14] 0.614% | [15] 0.46% | [16] -49.2% | [17] -27.1% | [18] -17.8%
inactive: [3] 11.3% | [4] 12.5% | [5] 46.5% | [6] 53% | [7] 26.4% | [9] 29.6% | [10] 25.7% | [11] 24.9% | [12] 36.8%

O=C(COc1ccc(NC(=O)Nc2ccc(Cl)c(Cl)c2)cc1)N=Nc1c(O)[nH]c2ccc(Cl)cc12
inactive: [10] 85.2%
active: [1] 3.93% | [2] 6.94% | [3] -48.4% | [4] -28% | [5] -16.6% | [6] -22.2% | [7] -48.6% | [8] -81.7% | [9] -13.7% | [11] -13% | [12] -71.7% | [19] -61.4% | [14] 3.54% | [15] -53.5% | [16] -51.4% | [17] -87.9% | [18] -51%

CCCCSc1nc(Nc2ccc(S(N)(=O)=O)cc2)c(C#N)c(-c2cc(OC)c(OC)c(OC)c2)n1
inactive: [2] 10.7% | [3] 31.5% | [4] 53.7% | [5] 40.2% | [6] 105% | [7] 46.8% | [8] 49.8% | [9] 67.8% | [10] 32.5% | [11] 15.2% | [12] 44.3% | [19] 33% | [15] 21.8% | [16] 65% | [17] 26.6% | [18] 61.2%
active: [1] 8.85%

COc1ccc2[nH]c(=O)c(CSc3nccc(-c4ccc(OC)c(OC)c4)n3)cc2c1
inactive: [1] 23.1% | [2] 14.7% | [3] 16% | [4] 52.4% | [6] 55.8% | [7] 49.8% | [8] 41.9% | [10] 23.6% | [19] 11.4% | [16] 26.3% | [17] 32.2%
active: [5] 8.75% | [9] -7.63% | [11] -2.81% | [12] -43.8% | [15] 8.21% | [18] -12.3%

COc1ccc(-c2ccc(SCC(=O)Nc3ccc(S(N)(=O)=O)cc3Br)nn2)cc1
inactive: [1] 92.7% | [2] 85.8% | [3] 48.7% | [4] 99.6% | [5] 38% | [6] 62.3% | [7] 105% | [8] 98.3% | [9] 44.8% | [10] 95.3% | [11] 76.9% | [12] 49.3% | [19] 108% | [13] 91.3% | [15] 79.4% | [16] 99.3% | [17] 88.7% | [18] 86.9%

Nc1nnc(-c2c[nH]c3ncc(Br)cc23)c(-c2c[nH]c3ccc(F)cc23)n1
inactive: [1] 13.6% | [2] 33.7% | [3] 39% | [4] 48.6% | [5] 59.6% | [6] 80.5% | [7] 37.4% | [8] 33.2% | [9] 28% | [10] 70.7% | [11] 38.2% | [12] 54.4% | [19] 26% | [14] 18.6% | [15] 26% | [16] 45.9% | [17] 30.5% | [18] 13.1%

CCCn1cc(-c2nc(Nc3ccc(C(=O)NCCCCNc4cccc5c4C(=O)N(C4CCC(=O)NC4=O)C5=O)cc3)nc3[nH]ccc23)cn1 (stereo unspecified)
inactive: [1] 25.1% | [2] 17.5% | [4] 54.2% | [6] 24.8% | [8] 36.3% | [10] 95.6% | [19] 34.2% | [15] 72.3%
active: [3] 6.6% | [5] 9.82% | [7] 7.36% | [9] 6.24% | [11] -11% | [12] -36.1% | [13] 9.12% | [16] 5.84% | [17] 6.05% | [18] -36.3%

CC1=C(C(=O)c2ccccc2)C(c2ccc(-n3cncn3)cc2)n2c(nc3ccccc32)N1 (stereo unspecified)
inactive: [1] 76.9% | [2] 63.4% | [3] 91.4% | [4] 97.3% | [5] 71.8% | [6] 79.3% | [7] 83.1% | [8] 107% | [10] 85.6% | [11] 83.6% | [12] 67.4% | [19] 94% | [14] 66.7% | [15] 73% | [16] 109% | [17] 94.6% | [18] 95.6%

O=C(O)c1cccc(-c2ccc(/C=N/NC(=O)c3[nH]c4ccc(Br)cc4c3-c3ccccc3)s2)c1
active: [10] -22.5%
inactive: [1] 24.1% | [2] 54.2% | [3] 44.9% | [4] 112% | [5] 42% | [6] 103% | [7] 37.9% | [8] 22.3% | [11] 54.5% | [12] 49.3% | [19] 10.4% | [14] 13.7% | [15] 31.5% | [16] 49.9% | [17] 21.6% | [18] 15.7%

CC(=O)Nc1cccc(Nc2nc(N[C@H]3CCCc4ccccc43)c3ccccc3n2)c1
inactive: [1] 81.3% | [2] 103% | [3] 103% | [4] 103% | [5] 104% | [6] 91.6% | [7] 111% | [8] 107% | [10] 100% | [11] 102% | [12] 131% | [19] 102% | [14] 95.6% | [15] 108% | [16] 117% | [17] 101% | [18] 101%

CC(C)CCNC(=O)N/C(N)=N/c1nc2ccccc2s1
active: [18] 5.8%
inactive: [1] 34.4% | [2] 38.2% | [3] 70.7% | [4] 93% | [5] 48.7% | [6] 87.9% | [7] 76.6% | [8] 80.4% | [10] 56.6% | [11] 46.6% | [12] 64.6% | [19] 44.2% | [14] 28.5% | [15] 54.7% | [16] 97.6% | [17] 62.7%

CC(=O)Oc1ccccc1C(=O)[Se]CC(=O)Nc1cccc(C(F)(F)F)c1
inactive: [1] 31.2% | [2] 35.6% | [5] 39.6% | [11] 56.5% | [16] 60% | [17] 25.3%
active: [3] -46.6% | [4] -30.9% | [6] 0.121% | [7] -64.9% | [8] -12% | [10] -63.8% | [12] -91% | [19] -29.7% | [14] 3.36% | [15] -47.7% | [18] -88.8%

CC(=O)Nc1cccc(Nc2nccc(N[C@@H](C)c3ccccc3)n2)c1
inactive: [4] 34.2% | [5] 50.7% | [6] 38.9% | [7] 15.9% | [8] 18% | [11] 40.2% | [19] 18.7% | [14] 16.5% | [16] 27.1% | [18] 18.1%
active: [1] 2.48% | [2] 8.53% | [3] 9.3% | [10] 3.58% | [12] 9.69% | [15] 9.73% | [17] 3.5%

CNC(=O)c1cc(Oc2ccc3nc(NC(=O)Nc4cccc(OC(F)(F)F)c4)sc3c2)ccn1
inactive: [1] 37.3% | [2] 51.7% | [4] 50.6% | [5] 30.8% | [7] 28.4% | [8] 46.2% | [11] 47.4% | [19] 53.9% | [14] 39.2% | [15] 17.2% | [16] 46.8% | [17] 53.1%
active: [3] 6.11% | [6] -30.7% | [10] -2.64% | [12] 0.174% | [18] 1.5%

C=C1CC[C@@H]2[C@]3(C)COC(c4cn[nH]c4-c4ccc(OC)cc4)O[C@@H]3CC[C@@]2(C)[C@@H]1C/C=C1/C(=O)OCC1O (stereo partly specified)
active: [1] -29.9% | [2] -27% | [3] -3.29% | [4] -27.1% | [5] 3.78% | [6] 6.09% | [8] 5.62% | [11] 6.85% | [12] -32.9% | [19] -52.2% | [14] 2.05% | [15] -19% | [16] -24.2% | [17] -5.21% | [18] -7.84%
inactive: [7] 17.1% | [10] 16.7%
